Active and inactive are the calls of the source. The calls were made as follows: active = hit-call score of the fitted dose curve at least 0.9, where 1 is the maximum; inactive = score below 0.9.
Columns and labels:
Details in all cases: mRNA level, 48 h; actives raise or lower the signal
[1] = read-out: Cytochrome P450 (CYP24A1), CYP24A1 (gene 1591); test: LTEA_HepaRG_CYP24A1: Life Technologies and Expression Analysis (LTEA) Assay for Cytochrome P450 (CYP24A1) using HepaRG (AID 2283478)
Procedure, shortened: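 qRT-PCR read-out: CYP24A1 transcript levels normalized to three housekeeping genes, bidirectional curve fits against 0.5% DMSO baseline. Human HepaRG cells treated 48 h with chemicals at eight concentrations from 100 uM in half-log steps.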

[2] = read-out: Cytochrome P450 (CYP1A2), CYP1A2 (gene 1544); test: LTEA_HepaRG_CYP1A2: Life Technologies and Expression Analysis (LTEA) Assay for Cytochrome P450 (CYP1A2) using HepaRG (AID 2283479)
Procedure, shortened: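 HepaRG, 48 h exposure, top 100 uM, half-log 8-pt, 0.5% DMSO vehicle, duplicates. Readout: TaqMan qRT-PCR of CYP1A2 mRNA, housekeeping-normalized (ACTB/GAPDH/POLR2A). Gain/loss fit relative to DMSO baseline.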

[3] = read-out: cysteine-aspartic acid protease (CASP8), CASP8 (gene 841); test: LTEA_HepaRG_CASP8: Life Technologies and Expression Analysis (LTEA) Assay for cysteine-aspartic acid protease (CASP8) using HepaRG (AID 2283480)
Procedure, shortened: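 qRT-PCR readout of CASP8 mRNA, normalized to three housekeeping genes, after 48 h chemical exposure of HepaRG cells; 8-point half-log series, top 100 uM, 0.5% DMSO vehicle. Bidirectional curve fitting against DMSO baseline.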

[4] = read-out: Cytochrome P450 2C19 (Homo sapiens) (UniProt P33261); test: LTEA_HepaRG_CYP2C19: Life Technologies and Expression Analysis (LTEA) Assay for CYP2C19 using HepaRG (AID 2283482)
Procedure, shortened: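 HepaRG, 48 h chemical exposure, 8-pt half-log series from 100 uM in 0.5% DMSO, duplicates. Readout: CYP2C19 mRNA by TaqMan qRT-PCR, housekeeping-normalized. Bidirectional fit vs DMSO baseline; phenobarbital 1mM as induction control.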

CYP2C8 (gene 1558) = test: LTEA_HepaRG_CYP2C8: Life Technologies and Expression Analysis (LTEA) Assay for CYP2C8 using HepaRG (AID 2283483)
Procedure, shortened: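 HepaRG (human liver line), 48 h chemical exposure, 8-pt half-log series from 100 uM, 0.5% DMSO vehicle. Readout: CYP2C8 transcript by qRT-PCR, housekeeping-normalized. Bidirectional fit vs DMSO baseline.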

CYP2C9 (gene 1559) = test: LTEA_HepaRG_CYP2C9: Life Technologies and Expression Analysis (LTEA) Assay for CYP2C9 using HepaRG (AID 2283484)
Procedure, shortened: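 HepaRG, 48 h dosing, 8-pt half-log series, top 100 uM, 0.5% DMSO vehicle. Read-out: CYP2C9 transcript by TaqMan qRT-PCR, housekeeping-normalized (ACTB/GAPDH/POLR2A). Gain or loss fitted vs DMSO baseline.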

CYP2E1 (gene 1571) = test: LTEA_HepaRG_CYP2E1: Life Technologies and Expression Analysis (LTEA) Assay for CYP2E1 using HepaRG (AID 2283485)
Procedure, shortened: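 CYP2E1 transcript was measured by TaqMan qRT-PCR in human HepaRG cultures after 48 h chemical exposure (top 100 uM, half-log steps, 0.5% DMSO vehicle). Housekeeping-gene normalization; gain or loss fitted relative to DMSO baseline.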

CYP4A11 (gene 1579) = test: LTEA_HepaRG_CYP4A11: Life Technologies and Expression Analysis (LTEA) Assay for CYP4A11 using HepaRG (AID 2283486)
Procedure, shortened: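 CYP4A11 transcript levels were quantified by TaqMan qRT-PCR after HepaRG human liver cells were treated for 48 hours with test chemicals (top 100 uM, half-log dilutions, 0.5% DMSO). Gain or loss of signal was fitted relative to DMSO.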

[5] = read-out: Cytochrome P450 3A4 (Homo sapiens) (UniProt P08684); test: LTEA_HepaRG_CYP3A4: Life Technologies and Expression Analysis (LTEA) Assay for CYP3A4 using HepaRG (AID 2283487)
Procedure, shortened: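 Differentiated HepaRG cells, plated 48 h, then dosed 48 h in serum-free induction medium with 0.5% DMSO, 8 half-log concentrations up to 100 uM, duplicate. CYP3A4 mRNA by qRT-PCR, normalized to ACTB/GAPDH/POLR2A; bidirectional fit versus DMSO.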

[6] = read-out: Pro-epidermal growth factor (Homo sapiens) (UniProt P01133); test: LTEA_HepaRG_EGF: Life Technologies and Expression Analysis (LTEA) Assay for Epidermal growth factor (EGF) using HepaRG (AID 2283489)
Procedure, shortened: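 qRT-PCR readout of EGF transcript after 48 h chemical exposure of HepaRG cells; eight concentrations from 100 uM down in half-log steps, duplicate wells, 0.5% DMSO vehicle. Bidirectional curve fitting against DMSO baseline.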

[7] = read-out: Ezrin (EZR), EZR (gene 7430); test: LTEA_HepaRG_EZR: Life Technologies and Expression Analysis (LTEA) Assay for Ezrin (EZR) using HepaRG (AID 2283491)
Procedure, shortened: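 EZR transcript levels came from Fluidigm qRT-PCR and were normalized to three housekeeping genes after 48 h chemical exposure of HepaRG cells. Dosing used an 8-point half-log series with a 100 uM top concentration in 0.5% DMSO, tested in duplicate; both directions were fitted versus vehicle.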

[8] = read-out: Cytochrome P450 3A7 (Homo sapiens) (UniProt P24462); test: LTEA_HepaRG_CYP3A7: Life Technologies and Expression Analysis (LTEA) Assay for CYP3A7 using HepaRG (AID 2283492)
Procedure, shortened: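 CYP3A7 transcript levels were read by TaqMan qRT-PCR on Fluidigm arrays after 48 h chemical exposure of human HepaRG cells, with housekeeping-gene normalisation. Eight half-log concentrations up to 100 uM in 0.5% DMSO were tested in duplicate.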

CYP3A5 (gene 1577) = test: LTEA_HepaRG_CYP3A5: Life Technologies and Expression Analysis (LTEA) Assay for CYP3A5 using HepaRG (AID 2283493)
Procedure, shortened: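 qRT-PCR read-out: CYP3A5 transcript in HepaRG lysates, housekeeping-normalized (ACTB/GAPDH/POLR2A), fitted bidirectionally against 0.5% DMSO baseline. Exposure 48 h, eight half-log concentrations up to 100 uM, duplicates.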

[9] = read-out: Cytochrome P450 4A22 (Homo sapiens) (UniProt Q5TCH4); test: LTEA_HepaRG_CYP4A22: Life Technologies and Expression Analysis (LTEA) Assay for Cytochrome P450 4A22 (CYP4A22) using HepaRG (AID 2283495)
Procedure, shortened: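 HepaRG, 48 h post-plating -> serum-free induction medium; dosed 48 h, duplicate, 8 conc. (100 uM top, half-log), 0.5% DMSO. Readout: CYP4A22 mRNA by qRT-PCR, ACTB/GAPDH/POLR2A normalization; gain/loss fit relative to DMSO.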

[10] = read-out: Glutathione S-Transferase (GSTA2), GSTA2 (gene 2939); test: LTEA_HepaRG_GSTA2: Life Technologies and Expression Analysis (LTEA) Assay for Glutathione S-Transferase (GSTA2) using HepaRG (AID 2283497)
Procedure, shortened: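 qRT-PCR readout of GSTA2 transcript, normalized to three housekeeping genes, fitted bidirectionally against 0.5% DMSO baseline. Differentiated HepaRG cells received compound for 48 h at 8 concentrations (top 100 uM, half-log steps).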

[11] = read-out: Cytochrome P450 7A1 (Homo sapiens) (UniProt P22680); test: LTEA_HepaRG_CYP7A1: Life Technologies and Expression Analysis (LTEA) Assay for Cytochrome P450 7A1 (CYP7A1) using HepaRG (AID 2283496)
Procedure, shortened: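 Using 0.5% DMSO as vehicle and baseline, chemicals were tested in duplicate over an 8-point range from 100 uM on HepaRG cells for 48 h; qRT-PCR signals were normalised to ACTB, GAPDH and POLR2A.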

[12] = read-out: Early growth response protein 1 (EGR1) transcription factor, EGR1 (gene 1958); test: LTEA_HepaRG_EGR1: Life Technologies and Expression Analysis (LTEA) Assay for Early growth response protein 1 (EGR1) transcription factor using HepaRG (AID 2283490)
Procedure, shortened: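 HepaRG, 48 h exposure, 8-pt half-log series from 100 uM, 0.5% DMSO vehicle; EGR1 transcript by TaqMan qRT-PCR (Fluidigm array), housekeeping-normalized; bidirectional fit relative to DMSO baseline.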

[13] = read-out: Fatty Acid-Binding Protein 1 (FABP1), FABP1 (gene 2168); test: LTEA_HepaRG_FABP1: Life Technologies and Expression Analysis (LTEA) Assay for Fatty Acid-Binding Protein 1 (FABP1) using HepaRG (AID 2283494)
Procedure, shortened: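 qRT-PCR readout of FABP1 transcript (normalized to three housekeeping genes) after 48 h chemical exposure of HepaRG cells; eight concentrations, half-log steps, max 100 uM, 0.5% DMSO vehicle; gain or loss fitted relative to DMSO baseline.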

Measured: AC50

Sequence of Cytochrome P450 3A4 (Homo sapiens) (P08684 whole entry, looked up): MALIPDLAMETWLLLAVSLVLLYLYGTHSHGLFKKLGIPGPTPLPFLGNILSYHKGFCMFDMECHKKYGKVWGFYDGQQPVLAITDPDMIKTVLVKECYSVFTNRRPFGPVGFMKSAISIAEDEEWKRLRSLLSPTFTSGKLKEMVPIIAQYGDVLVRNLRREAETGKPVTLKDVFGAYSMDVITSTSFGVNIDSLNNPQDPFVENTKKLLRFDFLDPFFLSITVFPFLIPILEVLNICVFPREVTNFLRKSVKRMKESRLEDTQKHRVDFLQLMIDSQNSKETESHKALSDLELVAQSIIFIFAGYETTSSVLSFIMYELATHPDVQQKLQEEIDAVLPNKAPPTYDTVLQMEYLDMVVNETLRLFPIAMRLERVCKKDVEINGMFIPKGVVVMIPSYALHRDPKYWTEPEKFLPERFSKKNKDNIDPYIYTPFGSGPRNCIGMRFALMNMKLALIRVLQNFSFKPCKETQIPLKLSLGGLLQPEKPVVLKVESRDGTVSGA
Sequence of Cytochrome P450 2C19 (Homo sapiens) (P33261 whole entry, looked up): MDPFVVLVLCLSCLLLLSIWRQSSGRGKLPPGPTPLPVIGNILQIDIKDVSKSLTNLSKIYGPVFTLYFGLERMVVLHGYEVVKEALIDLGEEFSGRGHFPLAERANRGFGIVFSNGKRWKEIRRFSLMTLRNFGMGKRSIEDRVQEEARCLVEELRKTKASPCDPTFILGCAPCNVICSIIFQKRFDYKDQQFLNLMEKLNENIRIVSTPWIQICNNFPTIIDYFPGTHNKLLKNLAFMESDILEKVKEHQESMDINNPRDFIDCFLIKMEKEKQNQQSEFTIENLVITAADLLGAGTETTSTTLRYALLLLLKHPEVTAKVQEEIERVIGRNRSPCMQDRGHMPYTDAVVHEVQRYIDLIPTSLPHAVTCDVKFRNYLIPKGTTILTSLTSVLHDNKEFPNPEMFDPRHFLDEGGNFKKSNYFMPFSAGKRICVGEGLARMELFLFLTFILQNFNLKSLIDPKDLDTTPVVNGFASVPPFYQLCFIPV
Sequence of Cytochrome P450 3A7 (Homo sapiens) (P24462 whole entry, looked up): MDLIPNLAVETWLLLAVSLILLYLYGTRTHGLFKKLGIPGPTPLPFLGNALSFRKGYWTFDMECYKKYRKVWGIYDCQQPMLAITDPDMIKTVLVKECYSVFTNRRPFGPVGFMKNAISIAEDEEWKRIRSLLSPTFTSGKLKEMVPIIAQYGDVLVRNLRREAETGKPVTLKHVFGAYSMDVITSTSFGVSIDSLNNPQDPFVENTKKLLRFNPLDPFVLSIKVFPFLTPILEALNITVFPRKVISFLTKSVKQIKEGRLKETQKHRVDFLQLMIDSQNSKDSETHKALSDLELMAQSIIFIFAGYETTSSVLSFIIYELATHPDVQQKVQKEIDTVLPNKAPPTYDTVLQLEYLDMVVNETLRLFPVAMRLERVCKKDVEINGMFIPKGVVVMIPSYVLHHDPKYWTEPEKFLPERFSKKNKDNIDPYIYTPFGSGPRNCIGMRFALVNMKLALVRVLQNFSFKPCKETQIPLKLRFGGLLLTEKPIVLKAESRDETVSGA

CCC(=C(c1ccc(O)cc1)c1ccc(OCCN(C)C)cc1)c1ccccc1
active: [3] 75.9 µM | [4] 91.4 µM | CYP2C8 (gene 1558) 2.39 µM | CYP4A11 (gene 1579) 84.4 µM | [5] 2.51 µM | [8] 3.5 µM | CYP3A5 (gene 1577) 92.9 µM
inactive: [1] | [2] | CYP2C9 (gene 1559) | CYP2E1 (gene 1571) | [6] | [7] | [9] | [10]

c1ccc2cc3c(ccc4ccccc43)cc2c1
inactive: [1] | [3] | [6] | [7]
active: [2] 1.99 µM | [4] 15.2 µM | CYP2C8 (gene 1558) 13.7 µM | CYP2C9 (gene 1559) 11.8 µM | CYP2E1 (gene 1571) 22.3 µM | CYP4A11 (gene 1579) 32.8 µM | [5] 3.99 µM | [8] 15.7 µM | CYP3A5 (gene 1577) 7.18 µM | [9] 26 µM | [11] 20.6 µM | [10] 8.52 µM

O=C(O)c1ccccc1C(c1ccc(O)cc1)c1ccc(O)cc1
inactive: [1] | [2] | [3] | [4] | CYP2C8 (gene 1558) | CYP2C9 (gene 1559) | CYP2E1 (gene 1571) | CYP4A11 (gene 1579) | [5] | [6] | [12] | [7] | [8] | CYP3A5 (gene 1577) | [13] | [9] | [11] | [10]

C=C(C)C(=O)OCCC(F)(F)C(F)(F)C(F)(F)C(F)(F)C(F)(F)C(F)(F)F
active: CYP2E1 (gene 1571) 20.1 µM
inactive: [1] | [2] | [3] | [4] | CYP2C8 (gene 1558) | CYP2C9 (gene 1559) | CYP4A11 (gene 1579) | [5] | [6] | [12] | [7] | [8] | CYP3A5 (gene 1577) | [13] | [9] | [11] | [10]
